# Assays:
# Assay in all cases: DAPPL (digital affinity profiling via proximity ligation, sequencing); 10 mM Tris-HCl pH 7.5, 50 mM NaCl, 1 mM DTT, 4% glycerol, room temperature, 30 min; GST-TFs on glutathione beads, 16-mer random dsDNA library, 0.1% formaldehyde crosslink after washing; high values mean tight binding
# FEV = molecular target: T1, FEV (Homo sapiens, UniProt Q99581 1-238); settings: protein: recombinant; tags: N-terminal GST; dsDNA, one strand shown
# T1 sequence: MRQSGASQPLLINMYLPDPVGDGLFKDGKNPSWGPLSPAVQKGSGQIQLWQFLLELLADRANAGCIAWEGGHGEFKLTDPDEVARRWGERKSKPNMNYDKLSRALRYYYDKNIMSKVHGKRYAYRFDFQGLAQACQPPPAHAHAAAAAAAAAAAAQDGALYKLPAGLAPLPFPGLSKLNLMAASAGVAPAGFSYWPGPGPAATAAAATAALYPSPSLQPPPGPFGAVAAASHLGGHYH
# How it was run: (§1)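 In yeast, human transcription factors were expressed with a GST fusion, then pulled down on glutathione beads and given DNA barcodes. Pooled with a tag-only sample, they were exposed to 200 nmole of a 16-mer random double-stranded DNA library (Tris/NaCl/DTT/glycerol buffer, room temperature, 30 min), washed, crosslinked with 0.1% formaldehyde, proximity-ligated using BsaI/T4 ligase for 1 h at 37 °C, PCR-amplified and read on an Illumina NextSeq500. Each hexamer's frequency of reads for a factor, divided by the matching frequency for the tag-only sample, gives the binding signal.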
# ETV5 = ETV5 (Homo sapiens, UniProt P41161 1-510); settings: protein: recombinant; tags: N-terminal GST; dsDNA, one strand shown
# Chain of ETV5 (P41161 whole entry): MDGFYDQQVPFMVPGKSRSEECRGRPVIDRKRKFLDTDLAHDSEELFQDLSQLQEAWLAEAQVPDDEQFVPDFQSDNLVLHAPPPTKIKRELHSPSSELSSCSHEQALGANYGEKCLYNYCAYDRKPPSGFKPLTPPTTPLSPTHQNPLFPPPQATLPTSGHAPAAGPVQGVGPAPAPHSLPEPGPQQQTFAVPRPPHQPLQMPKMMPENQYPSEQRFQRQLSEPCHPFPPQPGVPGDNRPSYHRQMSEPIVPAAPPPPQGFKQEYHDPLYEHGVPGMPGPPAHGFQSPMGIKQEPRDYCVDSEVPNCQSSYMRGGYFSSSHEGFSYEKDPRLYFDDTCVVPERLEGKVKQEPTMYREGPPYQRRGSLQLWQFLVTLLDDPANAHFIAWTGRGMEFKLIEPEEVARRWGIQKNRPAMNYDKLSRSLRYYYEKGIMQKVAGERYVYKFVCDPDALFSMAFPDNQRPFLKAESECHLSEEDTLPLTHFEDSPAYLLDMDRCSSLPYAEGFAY
# How it was run: as §1
# HSF1 = HSF1 (Homo sapiens, UniProt Q00613 1-529); settings: protein: recombinant; tags: N-terminal GST; chain copies: 3; dsDNA, one strand shown
# Chain of HSF1 (Q00613 whole entry): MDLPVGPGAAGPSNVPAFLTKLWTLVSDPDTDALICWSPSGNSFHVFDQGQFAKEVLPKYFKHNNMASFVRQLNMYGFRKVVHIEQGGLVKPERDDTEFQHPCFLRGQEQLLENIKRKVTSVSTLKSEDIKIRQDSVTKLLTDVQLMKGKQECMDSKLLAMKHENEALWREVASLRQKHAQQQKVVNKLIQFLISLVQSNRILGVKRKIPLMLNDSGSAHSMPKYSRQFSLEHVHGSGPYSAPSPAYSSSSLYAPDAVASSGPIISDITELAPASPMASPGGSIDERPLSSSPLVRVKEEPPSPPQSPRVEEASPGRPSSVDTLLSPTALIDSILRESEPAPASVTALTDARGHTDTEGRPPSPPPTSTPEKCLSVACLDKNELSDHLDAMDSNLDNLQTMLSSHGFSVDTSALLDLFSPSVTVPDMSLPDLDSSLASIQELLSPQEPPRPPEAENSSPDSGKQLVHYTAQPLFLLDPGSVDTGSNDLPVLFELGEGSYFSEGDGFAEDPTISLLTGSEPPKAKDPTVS
# How it was run: as §1
# SPIC = molecular target: T2, SPIC (Homo sapiens, UniProt Q8N5J4 1-248); settings: protein: recombinant; tags: N-terminal GST; dsDNA, one strand shown
# T2 sequence: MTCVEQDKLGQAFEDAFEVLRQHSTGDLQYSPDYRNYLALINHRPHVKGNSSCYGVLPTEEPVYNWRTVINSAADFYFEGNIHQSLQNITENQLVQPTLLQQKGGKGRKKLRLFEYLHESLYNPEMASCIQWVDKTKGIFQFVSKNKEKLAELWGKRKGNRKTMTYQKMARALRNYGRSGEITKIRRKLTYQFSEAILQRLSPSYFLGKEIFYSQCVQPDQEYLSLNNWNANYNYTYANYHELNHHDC
# How it was run: as §1
# ELF4 = ELF4 (Homo sapiens, UniProt Q99607 1-663); settings: protein: recombinant; tags: N-terminal GST; dsDNA, one strand shown
# Chain of ELF4 (Q99607 whole entry): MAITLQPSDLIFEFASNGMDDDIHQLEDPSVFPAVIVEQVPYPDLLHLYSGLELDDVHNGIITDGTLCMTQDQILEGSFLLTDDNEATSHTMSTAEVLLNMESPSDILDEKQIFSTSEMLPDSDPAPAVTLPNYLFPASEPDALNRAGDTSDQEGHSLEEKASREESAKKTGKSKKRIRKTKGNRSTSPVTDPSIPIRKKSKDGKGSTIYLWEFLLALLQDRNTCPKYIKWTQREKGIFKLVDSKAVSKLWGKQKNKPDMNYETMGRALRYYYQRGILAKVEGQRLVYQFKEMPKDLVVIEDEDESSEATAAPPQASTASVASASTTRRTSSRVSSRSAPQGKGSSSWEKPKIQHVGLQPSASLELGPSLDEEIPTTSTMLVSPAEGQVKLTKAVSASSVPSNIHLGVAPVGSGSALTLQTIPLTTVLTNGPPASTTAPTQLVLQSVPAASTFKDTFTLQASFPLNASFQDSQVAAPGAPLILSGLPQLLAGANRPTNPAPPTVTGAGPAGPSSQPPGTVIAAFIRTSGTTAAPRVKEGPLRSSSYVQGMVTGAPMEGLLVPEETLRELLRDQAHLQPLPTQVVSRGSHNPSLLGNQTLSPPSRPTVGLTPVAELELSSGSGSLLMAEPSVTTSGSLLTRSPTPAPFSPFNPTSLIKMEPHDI
# How it was run: as §1
# ELK4 = molecular target: T3, ELK4 (Homo sapiens, UniProt P28324-2 1-405); settings: protein: recombinant; tags: N-terminal GST; dsDNA, one strand shown
# T3 sequence: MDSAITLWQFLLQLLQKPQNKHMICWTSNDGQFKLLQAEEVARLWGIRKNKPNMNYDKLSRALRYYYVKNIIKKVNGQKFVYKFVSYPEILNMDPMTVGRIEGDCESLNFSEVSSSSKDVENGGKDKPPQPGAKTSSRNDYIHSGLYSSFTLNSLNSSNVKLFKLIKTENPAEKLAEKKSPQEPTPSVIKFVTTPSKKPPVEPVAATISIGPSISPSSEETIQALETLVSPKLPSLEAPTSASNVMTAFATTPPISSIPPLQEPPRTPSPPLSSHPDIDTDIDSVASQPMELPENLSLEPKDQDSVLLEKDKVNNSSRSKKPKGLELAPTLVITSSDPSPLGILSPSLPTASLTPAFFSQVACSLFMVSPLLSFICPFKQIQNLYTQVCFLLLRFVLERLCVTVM
# How it was run: as §1
# ETV2 = molecular target: T4, ETV2 (Homo sapiens, UniProt O00321 1-342); settings: protein: recombinant; tags: N-terminal GST; dsDNA, one strand shown
# T4 sequence: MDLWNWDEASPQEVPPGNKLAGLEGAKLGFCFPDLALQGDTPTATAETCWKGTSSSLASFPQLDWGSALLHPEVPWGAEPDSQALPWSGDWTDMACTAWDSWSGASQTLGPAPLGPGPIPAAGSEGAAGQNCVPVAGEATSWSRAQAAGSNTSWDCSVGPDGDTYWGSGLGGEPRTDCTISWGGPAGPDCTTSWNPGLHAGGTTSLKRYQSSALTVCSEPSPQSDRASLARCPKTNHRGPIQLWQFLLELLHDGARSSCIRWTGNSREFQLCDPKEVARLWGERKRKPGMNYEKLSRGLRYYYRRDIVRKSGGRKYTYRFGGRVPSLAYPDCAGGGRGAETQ
# How it was run: as §1
# ELF3 = molecular target: T5, ELF3 (Homo sapiens, UniProt P78545 1-371); settings: protein: recombinant; tags: N-terminal GST; dsDNA, one strand shown
# T5 sequence: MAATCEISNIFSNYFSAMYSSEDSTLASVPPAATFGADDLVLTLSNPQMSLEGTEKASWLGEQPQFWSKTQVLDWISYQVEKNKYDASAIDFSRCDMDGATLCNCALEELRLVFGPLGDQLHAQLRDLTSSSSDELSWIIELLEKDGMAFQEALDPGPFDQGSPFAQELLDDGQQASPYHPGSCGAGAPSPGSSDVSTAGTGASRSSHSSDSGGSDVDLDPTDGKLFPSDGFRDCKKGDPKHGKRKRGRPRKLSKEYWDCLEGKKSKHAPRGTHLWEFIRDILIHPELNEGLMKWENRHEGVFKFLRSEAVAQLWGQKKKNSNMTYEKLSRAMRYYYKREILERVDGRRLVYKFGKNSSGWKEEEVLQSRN
# How it was run: as §1
# CRX = CRX (Homo sapiens, UniProt O43186 1-299); settings: protein: recombinant; tags: N-terminal GST; dsDNA, one strand shown
# Chain of CRX (O43186 whole entry): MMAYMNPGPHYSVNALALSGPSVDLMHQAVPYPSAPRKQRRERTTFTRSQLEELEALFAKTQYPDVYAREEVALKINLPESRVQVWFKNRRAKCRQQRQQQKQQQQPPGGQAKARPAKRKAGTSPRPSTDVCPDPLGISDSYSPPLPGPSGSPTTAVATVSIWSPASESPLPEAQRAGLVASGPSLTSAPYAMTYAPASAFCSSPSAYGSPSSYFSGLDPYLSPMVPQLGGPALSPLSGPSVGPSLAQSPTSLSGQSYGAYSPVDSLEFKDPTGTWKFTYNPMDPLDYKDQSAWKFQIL
# How it was run: as §1
# ETV1 = ETV1 (Homo sapiens, UniProt P50549 1-477); settings: protein: recombinant; tags: N-terminal GST; dsDNA, one strand shown
# Chain of ETV1 (P50549 whole entry): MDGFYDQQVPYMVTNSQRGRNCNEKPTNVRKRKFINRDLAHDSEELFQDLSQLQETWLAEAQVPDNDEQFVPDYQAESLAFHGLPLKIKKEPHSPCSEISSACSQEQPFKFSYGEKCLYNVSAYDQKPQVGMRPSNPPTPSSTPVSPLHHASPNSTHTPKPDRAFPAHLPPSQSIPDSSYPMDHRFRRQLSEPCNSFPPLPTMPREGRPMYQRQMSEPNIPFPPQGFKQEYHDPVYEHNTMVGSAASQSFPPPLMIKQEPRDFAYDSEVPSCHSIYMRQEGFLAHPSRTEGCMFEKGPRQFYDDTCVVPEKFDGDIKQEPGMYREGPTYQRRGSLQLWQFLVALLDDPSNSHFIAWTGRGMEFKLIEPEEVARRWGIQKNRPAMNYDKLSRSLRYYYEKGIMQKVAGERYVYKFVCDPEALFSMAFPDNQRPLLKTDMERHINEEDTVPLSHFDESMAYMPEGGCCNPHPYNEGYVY
# How it was run: as §1
# ERF = molecular target: T6, ERF (Homo sapiens, UniProt P50548 1-548); settings: protein: recombinant; tags: N-terminal GST; dsDNA, one strand shown
# T6 sequence: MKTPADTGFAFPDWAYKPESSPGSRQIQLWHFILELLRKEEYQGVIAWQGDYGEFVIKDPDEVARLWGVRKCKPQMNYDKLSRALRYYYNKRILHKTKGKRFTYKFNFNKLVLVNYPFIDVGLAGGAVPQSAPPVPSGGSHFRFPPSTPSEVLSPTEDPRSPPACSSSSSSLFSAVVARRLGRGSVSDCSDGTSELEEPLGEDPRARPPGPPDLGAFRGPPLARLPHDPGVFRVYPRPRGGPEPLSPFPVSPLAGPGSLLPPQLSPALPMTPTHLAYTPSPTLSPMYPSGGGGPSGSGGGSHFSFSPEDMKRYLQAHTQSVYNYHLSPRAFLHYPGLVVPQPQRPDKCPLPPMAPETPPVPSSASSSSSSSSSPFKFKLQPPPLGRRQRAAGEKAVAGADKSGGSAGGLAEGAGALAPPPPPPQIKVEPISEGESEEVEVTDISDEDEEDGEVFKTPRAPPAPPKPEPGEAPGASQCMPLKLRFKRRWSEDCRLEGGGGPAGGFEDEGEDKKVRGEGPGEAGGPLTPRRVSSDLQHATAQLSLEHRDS
# How it was run: as §1
# ETV3L = molecular target: T7, ETV3L (Homo sapiens, UniProt Q6ZN32 1-361); settings: protein: recombinant; tags: N-terminal GST; dsDNA, one strand shown
# T7 sequence: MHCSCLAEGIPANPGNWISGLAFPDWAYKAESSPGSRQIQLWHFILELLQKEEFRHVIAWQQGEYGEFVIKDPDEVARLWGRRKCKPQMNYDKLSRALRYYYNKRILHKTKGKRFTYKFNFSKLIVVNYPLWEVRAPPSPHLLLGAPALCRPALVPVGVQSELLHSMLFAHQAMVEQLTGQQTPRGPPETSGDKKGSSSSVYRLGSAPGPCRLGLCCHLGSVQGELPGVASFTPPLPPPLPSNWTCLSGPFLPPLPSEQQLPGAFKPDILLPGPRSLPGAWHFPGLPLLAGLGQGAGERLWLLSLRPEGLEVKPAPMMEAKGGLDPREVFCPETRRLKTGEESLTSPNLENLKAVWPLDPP
# How it was run: as §1
# ETS2 = molecular target: T8, ETS2 (Homo sapiens, UniProt P15036 1-469); settings: protein: recombinant; tags: N-terminal GST; dsDNA, one strand shown
# T8 sequence: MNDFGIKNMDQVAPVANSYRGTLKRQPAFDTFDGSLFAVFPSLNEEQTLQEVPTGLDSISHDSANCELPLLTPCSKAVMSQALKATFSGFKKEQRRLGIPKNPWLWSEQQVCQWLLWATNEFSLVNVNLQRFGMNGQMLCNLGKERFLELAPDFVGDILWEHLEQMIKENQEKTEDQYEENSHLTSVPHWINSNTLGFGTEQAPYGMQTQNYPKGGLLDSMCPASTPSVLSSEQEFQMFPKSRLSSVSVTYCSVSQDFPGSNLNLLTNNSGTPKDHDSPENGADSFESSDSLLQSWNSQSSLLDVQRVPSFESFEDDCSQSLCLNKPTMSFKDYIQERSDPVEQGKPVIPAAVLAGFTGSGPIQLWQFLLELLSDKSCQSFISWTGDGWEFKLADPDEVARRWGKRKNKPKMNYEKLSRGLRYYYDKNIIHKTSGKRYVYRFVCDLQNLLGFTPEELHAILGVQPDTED
# How it was run: as §1
# SPDEF = molecular target: T9, SPDEF (Homo sapiens, UniProt O95238 1-335); settings: protein: recombinant; tags: N-terminal GST; dsDNA, one strand shown
# T9 sequence: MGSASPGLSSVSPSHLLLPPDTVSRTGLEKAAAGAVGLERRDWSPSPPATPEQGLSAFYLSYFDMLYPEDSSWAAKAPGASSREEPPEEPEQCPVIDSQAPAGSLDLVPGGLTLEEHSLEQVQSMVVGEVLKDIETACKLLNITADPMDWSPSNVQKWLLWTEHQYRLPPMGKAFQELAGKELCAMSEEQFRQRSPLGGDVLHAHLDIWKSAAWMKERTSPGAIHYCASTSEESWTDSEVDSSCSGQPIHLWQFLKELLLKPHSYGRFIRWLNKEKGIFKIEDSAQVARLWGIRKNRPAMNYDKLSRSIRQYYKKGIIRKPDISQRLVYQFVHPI
# How it was run: as §1
# ETV7 = molecular target: T10, ETV7 (Homo sapiens, UniProt Q9Y603 1-341); settings: protein: recombinant; tags: N-terminal GST; dsDNA, one strand shown
# T10 sequence: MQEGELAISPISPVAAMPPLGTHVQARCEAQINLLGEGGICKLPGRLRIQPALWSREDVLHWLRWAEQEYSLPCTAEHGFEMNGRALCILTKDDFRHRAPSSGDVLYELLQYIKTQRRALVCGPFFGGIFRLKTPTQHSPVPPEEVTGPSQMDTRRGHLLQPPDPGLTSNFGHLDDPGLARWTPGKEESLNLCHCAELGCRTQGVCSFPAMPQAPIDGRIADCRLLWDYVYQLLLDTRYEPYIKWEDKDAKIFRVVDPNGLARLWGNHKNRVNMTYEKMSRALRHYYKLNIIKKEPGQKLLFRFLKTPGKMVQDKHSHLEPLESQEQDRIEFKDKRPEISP
# How it was run: as §1
# ELF5 = molecular target: T11, ELF5 (Homo sapiens, UniProt Q9UKW6-2 1-255); settings: protein: recombinant; tags: N-terminal GST; dsDNA, one strand shown
# T11 sequence: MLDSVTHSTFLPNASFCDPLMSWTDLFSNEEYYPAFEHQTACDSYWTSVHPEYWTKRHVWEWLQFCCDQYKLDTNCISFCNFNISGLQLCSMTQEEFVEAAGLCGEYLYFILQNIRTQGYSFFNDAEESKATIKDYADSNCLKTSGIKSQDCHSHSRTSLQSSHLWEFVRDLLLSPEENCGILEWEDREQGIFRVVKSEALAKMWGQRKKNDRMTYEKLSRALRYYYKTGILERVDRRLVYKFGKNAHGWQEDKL
# How it was run: as §1
# ETV3 = molecular target: T12, ETV3 (Homo sapiens, UniProt P41162-2 1-143); settings: protein: recombinant; tags: N-terminal GST; dsDNA, one strand shown
# T12 sequence: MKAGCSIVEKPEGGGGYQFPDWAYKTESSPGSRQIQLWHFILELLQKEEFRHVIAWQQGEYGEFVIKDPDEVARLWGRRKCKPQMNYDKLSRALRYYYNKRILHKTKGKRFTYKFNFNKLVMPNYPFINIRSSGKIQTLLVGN
# How it was run: as §1
# ETV6 = ETV6 (Homo sapiens, UniProt P41212 1-452); settings: protein: recombinant; tags: N-terminal GST; dsDNA, one strand shown
# Chain of ETV6 (P41212 whole entry): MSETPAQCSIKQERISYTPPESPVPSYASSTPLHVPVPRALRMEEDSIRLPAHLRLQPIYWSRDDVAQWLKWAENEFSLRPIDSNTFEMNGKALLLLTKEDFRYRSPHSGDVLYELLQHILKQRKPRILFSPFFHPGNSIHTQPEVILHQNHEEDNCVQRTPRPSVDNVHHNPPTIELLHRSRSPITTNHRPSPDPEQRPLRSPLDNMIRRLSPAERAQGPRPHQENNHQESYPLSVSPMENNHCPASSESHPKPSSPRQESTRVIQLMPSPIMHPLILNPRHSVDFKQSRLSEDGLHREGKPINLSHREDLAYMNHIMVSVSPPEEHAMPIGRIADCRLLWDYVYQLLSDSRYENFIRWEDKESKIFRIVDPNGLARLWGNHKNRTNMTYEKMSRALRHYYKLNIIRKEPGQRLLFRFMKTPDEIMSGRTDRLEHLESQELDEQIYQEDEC
# How it was run: as §1
sequence,measurement,setting,value
CTCATA,binding signal,FEV,"1.29 fold enrichment (6-mer frequency, TF over GST control)"
same,binding signal,ETV5,"1.37 fold enrichment (6-mer frequency, TF over GST control)"
same,binding signal,HSF1,"1.25 fold enrichment (6-mer frequency, TF over GST control)"
same,binding signal,SPIC,"1.46 fold enrichment (6-mer frequency, TF over GST control)"
same,binding signal,ELF4,"1.41 fold enrichment (6-mer frequency, TF over GST control)"
same,binding signal,ELK4,"1.35 fold enrichment (6-mer frequency, TF over GST control)"
same,binding signal,ETV2,"1.44 fold enrichment (6-mer frequency, TF over GST control)"
same,binding signal,ELF3,"1.34 fold enrichment (6-mer frequency, TF over GST control)"
same,binding signal,CRX,"1.38 fold enrichment (6-mer frequency, TF over GST control)"
same,binding signal,ETV1,"1.39 fold enrichment (6-mer frequency, TF over GST control)"
same,binding signal,ERF,"1.35 fold enrichment (6-mer frequency, TF over GST control)"
same,binding signal,ETV3L,"1.3 fold enrichment (6-mer frequency, TF over GST control)"
same,binding signal,ETS2,"1.35 fold enrichment (6-mer frequency, TF over GST control)"
same,binding signal,SPDEF,"1.33 fold enrichment (6-mer frequency, TF over GST control)"
same,binding signal,ETV7,"1.32 fold enrichment (6-mer frequency, TF over GST control)"
same,binding signal,ELF5,"1.39 fold enrichment (6-mer frequency, TF over GST control)"
same,binding signal,ETV3,"1.26 fold enrichment (6-mer frequency, TF over GST control)"
same,binding signal,ETV6,"1.27 fold enrichment (6-mer frequency, TF over GST control)"

# Source: PMC7862700, “An all-to-all approach to the identification of sequence-specific readers for epigenetic DNA modifications on cytosine”
